Source: PubChem
The sample as a whole holds a higher share of hits than the screen did.
Dicer processing – inhibitors of human Dicer processing of pre-microRNA. Q9UPY3. 6% of 47,000 active. AID 1347074. cat-ELCCA pre-miR-21 Dicer processing, chemiluminescence; active compounds read high. z-score at 25 µM; in the data active = z-score above about 3, passing the limit was not always enough;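 also: plate controls were vehicle for no effect and no enzyme for full effect; higher signal means more uncleaved substrate so more Dicer inhibition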
Target sequence (Q9UPY3 whole entry, looked up): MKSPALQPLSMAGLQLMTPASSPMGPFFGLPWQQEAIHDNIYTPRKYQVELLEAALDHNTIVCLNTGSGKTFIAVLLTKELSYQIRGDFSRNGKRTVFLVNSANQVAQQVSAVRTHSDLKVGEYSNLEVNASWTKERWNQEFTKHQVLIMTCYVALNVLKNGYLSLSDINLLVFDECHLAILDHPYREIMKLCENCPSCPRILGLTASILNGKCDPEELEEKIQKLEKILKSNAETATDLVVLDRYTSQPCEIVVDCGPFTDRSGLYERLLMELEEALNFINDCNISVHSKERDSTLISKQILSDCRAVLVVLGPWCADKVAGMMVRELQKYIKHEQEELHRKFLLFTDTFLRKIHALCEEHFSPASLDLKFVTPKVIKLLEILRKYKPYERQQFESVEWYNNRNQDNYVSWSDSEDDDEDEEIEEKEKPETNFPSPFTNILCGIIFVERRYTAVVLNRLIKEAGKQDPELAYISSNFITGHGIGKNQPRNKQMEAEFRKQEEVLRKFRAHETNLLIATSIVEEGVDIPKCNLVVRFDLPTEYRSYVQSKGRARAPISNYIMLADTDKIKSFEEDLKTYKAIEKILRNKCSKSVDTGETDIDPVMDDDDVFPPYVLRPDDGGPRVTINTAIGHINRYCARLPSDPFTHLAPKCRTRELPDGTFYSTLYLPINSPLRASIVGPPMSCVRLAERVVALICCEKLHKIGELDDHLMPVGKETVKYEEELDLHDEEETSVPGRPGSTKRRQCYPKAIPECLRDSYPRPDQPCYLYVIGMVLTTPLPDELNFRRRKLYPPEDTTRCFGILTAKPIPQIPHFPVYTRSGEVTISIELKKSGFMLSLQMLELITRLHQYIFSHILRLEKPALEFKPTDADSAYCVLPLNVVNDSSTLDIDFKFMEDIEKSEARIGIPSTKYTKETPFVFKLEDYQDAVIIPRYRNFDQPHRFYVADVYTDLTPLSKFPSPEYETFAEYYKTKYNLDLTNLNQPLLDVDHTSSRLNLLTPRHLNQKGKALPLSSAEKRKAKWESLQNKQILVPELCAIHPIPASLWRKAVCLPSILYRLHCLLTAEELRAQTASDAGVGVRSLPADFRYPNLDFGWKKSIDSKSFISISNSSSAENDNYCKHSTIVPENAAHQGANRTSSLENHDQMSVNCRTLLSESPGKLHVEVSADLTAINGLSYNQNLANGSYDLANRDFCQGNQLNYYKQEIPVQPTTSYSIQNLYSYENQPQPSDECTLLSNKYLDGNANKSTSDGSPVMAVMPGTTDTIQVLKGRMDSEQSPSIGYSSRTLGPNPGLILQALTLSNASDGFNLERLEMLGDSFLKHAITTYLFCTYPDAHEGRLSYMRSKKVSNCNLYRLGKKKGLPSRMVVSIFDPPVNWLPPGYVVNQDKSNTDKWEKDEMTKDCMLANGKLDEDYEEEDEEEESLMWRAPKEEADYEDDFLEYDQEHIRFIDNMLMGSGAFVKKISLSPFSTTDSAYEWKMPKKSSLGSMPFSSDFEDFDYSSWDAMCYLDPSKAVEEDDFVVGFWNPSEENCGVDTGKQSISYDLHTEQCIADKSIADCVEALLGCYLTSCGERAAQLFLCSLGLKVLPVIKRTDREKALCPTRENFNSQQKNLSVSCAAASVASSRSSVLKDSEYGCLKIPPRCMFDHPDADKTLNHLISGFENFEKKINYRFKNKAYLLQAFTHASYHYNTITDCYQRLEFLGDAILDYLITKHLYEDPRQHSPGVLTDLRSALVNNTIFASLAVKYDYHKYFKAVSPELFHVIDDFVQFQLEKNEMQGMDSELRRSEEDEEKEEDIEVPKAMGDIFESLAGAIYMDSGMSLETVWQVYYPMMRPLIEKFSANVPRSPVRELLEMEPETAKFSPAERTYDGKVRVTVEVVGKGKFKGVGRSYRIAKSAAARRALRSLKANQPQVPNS
* = called active by the depositor; ! = a repeat was not active.

SMILES | Dicer processing
O=C(O)CSc1nnc(-c2cccc(Cl)c2)o1 | 0.44
CC(=NCc1ccccc1)c1c(C)cc(C)cc1O | 0.14
COc1ccc(C2Nc3c(C)cccc3-c3cc(C)nn32)c(OC)c1 (configuration not stated) | -0.71
COc1ccc(C2C(C(=O)OC(C)C)=C(C)Nc3ncnn32)c(OC)c1 (configuration not stated) | -1.2
COc1ccc(-n2ccsc2=S)cc1 | 4.7*
N#Cc1c(-n2ncnc2-c2cccnc2)sc2c1CCCCC2 | -2.8
Cc1ccn2c(-c3csc(Nc4ccc(N(C)C)cc4)n3)c(C)nc2c1 | 5.5*
CC1C/C(=N\O)c2cc(Cl)ccc2S1(=O)=O (configuration not stated) | -1.8
S=C(NCc1csc2ccccc12)NCC1CC1 | 4*
O=C1OC(c2ccccc2)=N/C1=C\c1cccc([N+](=O)[O-])c1 | 1.7
CC1(C)NC(=O)N(CC(O)CN(Cc2ccccc2)Cc2ccccc2)C1=O (configuration not stated) | 3*
CCOC(=O)c1cnc(Sc2ccc(F)c(Cl)c2)nc1C(F)(F)F | -3.9
CCCCC(=O)N1c2ccccc2NC2=C(C(=O)CCC2)C1c1cccc(Br)c1 (configuration not stated) | -1.1
CCSc1nnc2c(n1)OC(c1ccc(O)cc1)Nc1ccccc1-2 (configuration not stated) | -0.74
Cc1cc(C)nc(SCC(=O)Nc2sc3c(c2C#N)CCCC3)n1 | 0.45
CC1=C(C(=O)OC2CCCCC2)C(c2ccccn2)C2=C(CC(c3ccccc3)CC2=O)N1 (configuration not stated) | 0.33
N#CC1=C2N=C(N)c3ccccc3N2C2=C(C(=O)CCC2)C1c1ccc(F)cc1 (configuration not stated) | 0.21
Cc1nc(C)c(-c2csc(Nc3ccccc3)n2)s1 | 5.1*
O=C(/C=C/c1ccccc1)NNC(=O)c1sccc1-n1cccc1 | 1.6
Cn1ncc2c(NC3CCCCC3)ncnc21 | 0.96
O=C(Cn1c2ccccc2n2ncnc12)c1ccc(-c2ccccc2)cc1 | 1.8
N#CCC(=O)NNC(=S)Nc1ccccc1 | -1.2
Cc1ccc(C(=O)Nc2ccccc2SCc2noc(-c3cccs3)n2)cc1 | -1
Cn1c(-c2ccc(F)cc2)cnc1NCc1cccc(Br)c1 | 2.8
CCn1c(C)[n+](CC(O)COc2ccc(F)cc2)c2ccccc21 (configuration not stated) | 0.85
SMILES | Dicer processing
O=C(Oc1c(-c2ccccc2)c(=O)n2c3c(cccc13)CCC2)c1cccs1 | -1
CN1C(=O)C(O)(CC(=O)c2ccc3c(c2)CCCC3)c2ccccc21 (configuration not stated) | 3.3*
NC(=O)c1c(NC(=O)c2ccc(F)cc2)sc2c1CCCC2 | -0.42
O=C(CSc1nc2c(c(C(F)(F)F)n1)CCc1ccccc1-2)NCc1ccncc1 | 2
COC(=O)c1ccc(C(=O)OC)c(N2C(=O)CSCC2=O)c1 | -2.6
CCOC(=O)c1c(C)csc1NC(=O)CSc1ccc(Cl)cc1 | 0.16
FC(F)(F)c1cc(N2CCCC2)c2cccc(Cl)c2n1 | -0.04
CCCCC(=O)N(c1ccc2oc(=O)sc2c1)S(=O)(=O)c1ccc(OCC)cc1 | 0.55
O=C1C2C3c4ccccc4C(CO)(c4ccccc43)C2C(=O)N1c1ccc(F)cc1 (configuration not stated) | 4.9*
O=C(CS(=O)(=O)c1ccc(Br)cc1)c1ccccc1 | 3.8*
Cc1ccc(/C(O)=C/C(=O)C(=O)NNC(=O)c2cc(C)nc3ccccc23)cc1 | 3.2*
COc1cccc(OC)c1NC(=O)NC(=O)c1c(OC)ccc(Br)c1OC | -0.21
Cc1c(S(=O)(=O)Oc2ccccc2Cl)sc2ccc(Cl)cc12 | -0.86
O=C1C(=O)N(Cc2cccnc2)C(c2ccccc2Cl)/C1=C(\O)c1ccccc1 (configuration not stated) | 0.01
Nc1nc(NCc2cccs2)nn1-c1ccccc1 | 4.3*
O=C(CCSc1c(Cl)cccc1Cl)c1ccc(Cl)s1 | -0.5
Cc1cccc(Nc2nc(-c3ccncc3)cs2)n1 | 2.1
Cc1nnc2n1NC(c1ccc(F)cc1)C(C(=O)Nc1ccc(Br)cc1)S2 (configuration not stated) | 0.61
CC(C)NC(=O)O/N=C(\N)Cc1cccc2ccccc12 | 1.2
CCCCCOC(=O)C1=C(C)NC2=C(C(=O)CCC2)C1c1cc(Cl)c(O)c(OC)c1 (configuration not stated) | -0.58
O=C(O)c1cc2cccc([N+](=O)[O-])c2[nH]1 | 132*
COc1ccc(N2C(=O)C3CC=C(Cl)CC3C2=O)cc1 (configuration not stated) | -0.6
COc1ccc(-c2c(C(F)(F)F)oc3cc(OCC(=O)OC(C)C)ccc3c2=O)cc1OC | -0.11
COC(=O)/C(C#N)=C/c1cccc(Br)c1 | 9.3*
Cc1ccc(C(=O)/C=C/Sc2nc3ccc(C)cc3[nH]2)cc1 | 1.1
SMILES | Dicer processing
Cc1ccc(Nc2nc(C(F)(F)F)cs2)cc1 | 0.07
CCCSc1nc2ccccc2c(=O)n1C1CCCCC1 | 0.01
O=C1C(=O)N(CCCN2CCOCC2)C(c2ccccc2)/C1=C(\O)c1ccccc1 (configuration not stated) | 0.77
CC12CN3CC(C)(CN(C1)C3c1ccc(O)c(O)c1)C2=O (configuration not stated) | -0.39
O=C1c2ccccc2-c2ccc(Br)cc21 | 1.3
CCCN1C(=O)C(O)(CC(=O)c2ccc(C)o2)c2cc(Br)ccc21 (configuration not stated) | -0.06
C#CCOc1nc2c(c(=O)n(C)c(=O)n2C)n1Cc1ccccc1 | 0.67
Cn1nc(C(F)(F)F)c(-c2ccc(F)cc2)c1NC(=O)Nc1ccccc1 | -0.51
Cc1ccc(N2C(=O)c3ccccc3C2C(=O)c2ccc(C)cc2O)cc1 (configuration not stated) | 12*
CSc1n[nH]c(-c2ccc(C(C)(C)C)cc2)n1 | 0.85
CN(C)CCCNc1nc(-c2cccnc2)nc2ccccc12 | -2.4
CSc1ccc(CN2CCN(S(C)(=O)=O)CC2)cc1 | 3.1*
Cc1ccnc(Nc2nc(-c3ccc(O)c(O)c3)cs2)c1 | 3.9*
CSc1nc(N)nc(-c2cnccn2)n1 | 1.4
COc1ccc(CCNc2ncnc3sc4c(c23)CCC(C)C4)cc1OC (configuration not stated) | -0.25
COc1ccc(OC)c(C2C3=C(CC(C)(C)CC3=O)NC3=C2C(=O)c2ccccc23)c1 (configuration not stated) | 0.33
Cc1oc2cc(O)cc(O)c2c(=O)c1-c1ccccc1 | 1.3
CCN(CC)c1ccc(C(Nc2ccccn2)c2ccc3cccnc3c2O)cc1 (configuration not stated) | 2.8
COc1ccc(NS(=O)(=O)c2ccc(F)cc2)cc1OC1CCCC1 | -0.39
COc1ccc(/C=N/NC(=O)c2sc(=S)n(-c3ccccc3)c2N)cc1 | -0.24
COC(=O)CN1C(CCN2CCOCC2)=Nc2ccc(Br)cc2C1c1ccccc1 (configuration not stated) | 1.7
CCCOC(=O)CCCN1C(=O)S/C(=C/c2ccc(OC)cc2)C1=S | 0.59
CSC(=NS(=O)(=O)c1ccc(Cl)c(Cl)c1)SC | -0.08
CCCn1c(CCC(=O)O)ccc1-c1cccs1 | 3*
CCOC(=O)c1c(C)csc1NC(=O)Nc1c(-c2c(Cl)cccc2Cl)noc1C | -0.84
O=C(c1ccc(Cl)cc1)N1CCSC1=S | -1.4
CNC(=S)N/N=C/c1ccccc1Cl | -0.61
